Source: PubChem BioAssay
HT1080-NT tox – kills 2HG-producing HT-1080-NT fibrosarcoma cells; AID 686970; 1.6% of 360,000 active; HT-1080-NT fibrosarcoma viability, CellTiter-Glo ATP luminescence, 48 h; Potency, µM (doses to about 46.1 µM), for inactives: at the highest dose activity, negative = less viability, hits mostly cytotoxic;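 further: NT is the 2HG producing partner of a matched IDH1 knockdown line; 0% = DMSO-treated cells and -100% = media-only wells without cells; nearly all actives have a fitted effect of over 55% in size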
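A 48-hour cytotoxicity screen used HT-1080-NT cells plated 2 hours before compound delivery. ATP-based CellTiter-Glo luminescence measured viability, normalized to DMSO and no-cell controls.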
HT1080 IDH1KD tx – toxicity to HT-1080 IDH1 knockdown cells (counter line) | HT-1080 IDH1 knockdown viability, ATP luminescence, 48 h | Potency, µM (titrated, usually from 46.1 µM), without a hit: at the highest dose activity, negative = toxicity, most hits filed as cytotoxic | 2% of 360,000 active;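 further: 0% = DMSO wells and -100% = cell-free medium wells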
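CellTiter-Glo luminescence after 48 h compound exposure at 37 degrees C of IDH1-knockdown HT-1080 cells in 5% FBS RPMI. %Activity scaled between DMSO wells and cell-free media wells, with curves fitted and assigned curve classes.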
KB-V1 MDR tox – KB-V1 MDR subline cytotoxicity; KB-V1 MDR cells viability, CellTiter-Glo, 72 h; Potency, µM (titrated, usually from 46.1 µM), actives largely listed as cytotoxic; 3.4% of 400,000 active; AID 1347076; further: on the % scale 0 is the no-effect control and ±100 the full control effect; nearly all actives have a fitted effect of over 60% in size
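Cells of the MDR subline KB-V1 are plated, dosed with compound at multiple concentrations, and incubated 72 h at 37 degrees C; CellTiter-Glo is then added and luminescence read after 10 min.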
MCF10A rereplic – induces DNA re-replication in MCF 10a normal breast cells | 2.9% of 350,000 active | AID 624296 | Potency, µM (series often up to 46.1 µM), inactives show at the top dose activity, positive = re-replication, hits mostly activators | MCF 10A DNA re-replication, Hoechst nuclear intensity, 48 h; further: % of control where 0% means no effect; nearly all actives have a fitted effect of over 50% in size
KB-3-1 cytotox – KB-3-1 parental cell cytotoxicity. 1.4% of 400,000 active. Potency, µM (top dose mostly 46.1 µM), actives largely listed as cytotoxic. AID 1347075. KB-3-1 viability, CellTiter-Glo ATP luminescence, 72 h; further: on the % scale 0 is the no-effect control and ±100 the full control effect; nearly all actives have a fitted effect of over 60% in size
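Cells are dispensed, compounds pinned in, plates held at 37 °C for 72 h, then CellTiter-Glo is added and luminescence read after 10 minutes. Cell line: parental KB-3-1 in phenol-red-free DMEM, 10% FBS.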
SW480 rereplic – inducers of DNA re-replication in SW480 colon cancer cells; SW480 DNA re-replication, Hoechst DNA content imaging, 48 h; Potency, µM (series often up to 46.1 µM), for the others: at the highest dose re-replication activation, most hits filed as activators; 1.8% of 340,000 active; AID 624297; further: % of control where 0% means no effect; nearly all actives have a fitted effect of over 55% in size
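Image-based DNA-content assay: after two days of treatment, nuclei were labelled with the DNA dye Hoechst and imaged, and hits were compounds raising the count of nuclei showing high fluorescence intensity.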
Active calls of the source: *; i = inactive; ? = inconclusive; · = no result given; ! = not active in a repeat; [ ] = remark or other dose. Most compounds without a hit are left out; they make up all but 7.9% or so of the library. The call rests on the fitted dose curve; in most records, active means well fitted curve in the direction sought with a large enough effect; inconclusive means small, poorly fitted or top-dose-only effect, or another doubt; inactive means no such curve, though single readings can be large; an effect the other way counts as inactive or inconclusive. Potency means the concentration at half of the fitted maximal effect.

SMILES	HT1080-NT tox	HT1080 IDH1KD tx	KB-V1 MDR tox	MCF10A rereplic	KB-3-1 cytotox	SW480 rereplic
CCOc1ccc(C(=O)Nc2ccc(C(=O)OCc3cc(=O)n4ccsc4n3)cc2)cc1	·	·	i	·	i	·
CCc1cc(=O)n2[nH]c(-c3ccccc3)c(-c3ccccc3)c2n1	?	?	i	?	?	20.6µM*
CCCC(=O)NC(c1ccccc1)c1ccc2cccnc2c1O (stereo not given)	-23.4%	?	?	?	?	?
O=c1c2ccccc2n(Cc2cccc(F)c2)c(=O)n1Cc1ccccc1Cl	·	·	i	·	i	·
CCC(C)c1ccc(NC(=O)C2CCCN(c3ncccn3)C2)cc1 (stereo not given)	?	?	7.94µM*	?	10µM*	18.4%
O=C1/C(=C/c2ccccc2[N+](=O)[O-])COc2ccccc21	8.2µM*	18.4µM*	i	?	i	-348.7%[1.84 µM]
O=S(=O)(c1cccc(Cl)c1)N1CCSc2ccccc21	-0.7%	-1.5%	i	45.0%	i	114.8%
O=C(NCC1CCCO1)c1ccccc1OCc1ccc(F)cc1 (stereo not given)	4.2%	2.0%	?	10.4%	i	-7.0%
COc1ccc(N(CC(=O)N/N=C/c2ccc(-c3ccc([N+](=O)[O-])cc3)o2)S(=O)(=O)c2ccc(C)cc2)cc1	-2.9%	-6.9%	i	?	i	9.2µM*
COc1ccc(-c2cc(C(F)(F)F)nc(NCc3ccc(Cl)cc3)n2)cc1	·	·	i	·	i	·
O=C(NC(=S)N1CCOCC1)c1ccc([N+](=O)[O-])cc1	-0.1%	-5.3%	i	-98.0%	i	0.651µM*
OC(CN1CCCCC1)Cn1c2ccccc2c2cc(Br)ccc21 (stereo not given)	23.1µM*	?	16.4µM*	?	?	?
C[C@@H]1CN([C@H](C)CO)C(=O)CCCn2nncc2CO[C@H]1CN(C)C(=O)c1ccncc1	-3.1%	4.9%	i	·	i	·
O=C(CC1CCCCC1)N1CCCC(c2nc(-c3ccc(S(=O)(=O)N4CCCC4)cc3)no2)C1 (stereo not given)	?	-15.4%	8.2µM*	?	i	-8.2%
CC(C)C(C)NC(=O)COc1ccc(-c2ccccc2)cc1 (stereo not given)	0.7%	-1.2%	?	17.9%	i	3.5%[9.22 µM]
COc1cccc(OC)c1Cn1nnc2c(=O)[nH]c(C3CCN(C(=O)c4ccccc4)CC3)nc21	·	·	i	·	i	·
CCOCCCNCc1ccc(OC)cc1	7.8%	20.8%	i	0.6%	i	1.2%
N#C/C(=C\c1cccnc1)C(=O)Nc1cccc2ccccc12	?	20.6µM*	i	?	i	?
CCc1ccccc1N1CC(c2nc3ccccc3n2CC(C)C)CC1=O (stereo not given)	·	·	i	·	i	·
COC(=O)c1c(C)oc2ccc(N(C(=O)c3ccncc3)S(=O)(=O)c3cc(C)ccc3C)cc12	·	·	6.51µM*	·	13µM*	·
COc1cc(C(=O)NC(c2ccccc2)c2ccccc2)cc(Cl)c1OC	6.8%	6.8%	i	-2.8%	i	-1.2%
Cc1ccc(NC(=O)CSc2nc(=O)n(Cc3ccco3)c3c2CCC3)cc1F	·	·	i	·	i	·
COc1ccc(C2CC(=O)c3cc(-c4nc(-c5cccc([N+](=O)[O-])c5)cs4)c(=O)n(-c4ccccc4C)c3C2)cc1 (stereo not given)	·	·	?	·	i	·
Cc1cccc(N(CC(N)=O)C2SC(=O)N(Cc3cccc(C(=O)O)c3)C2=O)c1 (stereo not given)	·	·	i	·	i	·
CC(=O)c1cccc(NC(=O)c2cc3c(s2)-c2c(C)cccc2OC3)c1	·	·	i	·	i	·
SMILES	HT1080-NT tox	HT1080 IDH1KD tx	KB-V1 MDR tox	MCF10A rereplic	KB-3-1 cytotox	SW480 rereplic
COc1ccc(-c2nnc(CSc3nnc(-c4ccncc4)n3C3CCCCC3)o2)cc1OC	-23.1%	?	13µM*	12.5%	i	-2.5%
CC(C)(C)c1cc(Cl)ccc1OCCOCCN1CCCC1	14.6µM*	18.4µM*	i	6.8%	i	21.4%
COc1cc(OC)nc(NC(=O)CN2CCN(c3ccc(F)cc3)CC2)n1	6.3%	-8.3%	23.1µM*	4.5%	i	-11.9%
COc1ccccc1CNC(=O)CSc1nc2nc(C)c(Cc3ccccc3Cl)c(C)n2n1	·	·	i	·	i	·
O=C(c1cc([N+](=O)[O-])ccc1N1CCOCC1)N1CCCCC1	10.8%	10.3%	i	3.1%	?	-5.2%
Cc1ccc(NC(=O)CSc2nc3ccc(Nc4nc(N5CCOCC5)nc(N5CCOCC5)n4)cc3s2)cc1	0.4%	2.3%	?	5.8µM*	?	?
CCCCn1c(N)c(N(CCOC)C(=O)CCCc2nc3ccccc3c(=O)[nH]2)c(=O)[nH]c1=O	-3.4%	-3.6%	i	9.2%	?	23.1µM*
Cc1ccc(C)c(OCCCNCc2ccccc2)c1	0.6%	-0.7%	i	13.6%	i	-4.9%
Cc1nn(S(=O)(=O)c2ccc(C(C)C)cc2)c(C)c1S(=O)(=O)N1CCCCC1	·	·	i	·	i	·
Cc1cc(C)c(S(=O)(=O)Nc2cc(Cl)c3oc4c(c3c2)C(=O)CCC4)cc1C	·	·	i	·	i	·
COc1ccc(C2(CNC(=O)C(=O)Nc3ccc(C)c(Cl)c3)CCCC2)cc1OC	·	·	i	·	i	·
CCOC(=O)[C@@H](C)N(C(=O)OC(C)(C)C)S(=O)(=O)N(Cc1ccccc1)[C@@H](C(=O)OC)C(C)C	·	·	i	·	i	·
Cc1ccc(-c2nnc(CSc3nnc(COc4ccccc4)n3-c3ccccc3)o2)cc1	-21.6%	?	i	11.6µM*	i	11.5%
N#Cc1c(NC(=O)CSc2ccccn2)oc(-c2ccccc2)c1-c1ccccc1	1.6%	-6.6%	i	20.6µM*	i	10.4%
Cc1cccc(Nc2nnc(SCC(=O)Nc3ccccc3[N+](=O)[O-])s2)c1	-10.6%	-15.6%	20.6µM*	6.7%	i	1.5%
COc1cccc2c(=O)c3ccoc3n(C)c12	-1.2%	3.9%	i	-0.7%	i	-46.1%
CCN(CC)S(=O)(=O)c1ccc(N2CCN(C)CC2)c(NC(=O)CSCC(=O)Nc2cccc(C)c2)c1	-3.4%	-1.2%	i	?	i	-36.7%
CCOc1ccc(C(CCc2ccccc2)NC(=O)c2ccccc2)cc1OCC (stereo not given)	-6.6%	?	9.2µM*	-3.8%	i	0.3%
O=S1(=O)C=CC(Nc2cccc(Cl)c2)C1 (stereo not given)	10µM*	?	i	9.2%	i	28.4%
Cc1cc(N2CCN(Cc3cn(C)nc3-c3ccccc3F)CC2)cc(C)n1	?	?	i	16.4µM*	6.51µM*	7.31µM*
COc1ccc(S(=O)(=O)Nc2c(C(=O)O)[nH]c3ccc(OC)cc23)cc1	6.5%	5.8%	?	?	i	-0.2%
